Structures can show the parent of a compound that is named as a salt.
Columns and labels:
Conditions in all cases: incubation time: 27 h, anaerobic, 37 °C;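 for the amine columns active = adjusted P below 0.05 in both replicates with a change the same way and a mean fold change under 0.8 or over 1.25; inactive = the rest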
[1] = test system: Clostridium sporogenes DSM 1664; test: growth (OD595) fold change vs plate DMSO controls (fold change (ratio)); higher = more growth
Procedure, shortened: (§1)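 Anaerobic mGAM cultures in 96-well plates were grown for 27 h at 37 °C, and absorbance was then read at 595 nm. After blank and compound background correction with 20 µM compound solutions in water, a calibration factor of 5 gave OD. Growth is the fold change relative to the median of each plate's DMSO controls. Values are means of 2 biological replicates, with fold changes above 1.5 set to NA.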

Escherichia coli IAI1 [2] = test: as above
Procedure, shortened: as §1

[3] = test system: Klebsiella aerogenes DSM 30053; test: as above
Procedure, shortened: as §1

[4] = test system: Ruminococcus gnavus DSM 108212; test: as above
Procedure, shortened: as §1

[5] = test system: Klebsiella aerogenes DSM 30053; test: fold change of Histamine concentration vs plate DMSO controls (fold change (ratio)); higher = more amine produced, active = hit call of the paper (significant change in both replicates, either direction)
Procedure, shortened: (§2)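 Amine values are fold changes relative to DMSO-only wells on the same plate. They derive from 27 h, 37 °C anaerobic mGAM cultures of four gut bacterial strains in 80 µL wells, dosed at 20 µM final, or 50 µM final for sweeteners. Extraction of the whole culture, LC–triple-quadrupole MS in dynamic MRM mode, external calibration curves and within-batch drift correction were used, with 2 biological replicates averaged.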

[6] = test system: Clostridium sporogenes DSM 1664; test: fold change of Tryptamine concentration vs plate DMSO controls (fold change (ratio)); higher = more amine produced, active = hit call of the paper (significant change in both replicates, either direction)
Procedure, shortened: as §2

[7] = test system: Ruminococcus gnavus DSM 108212; test: as above
Procedure, shortened: as §2

Escherichia coli IAI1 [8] = test: fold change of Putrescine concentration vs plate DMSO controls (fold change (ratio)); higher = more amine produced, active = hit call of the paper (significant change in both replicates, either direction)
Procedure, shortened: as §2

[9] = test system: Klebsiella aerogenes DSM 30053; test: as above
Procedure, shortened: as §2

Escherichia coli IAI1 [10] = test: fold change of Cadaverine concentration vs plate DMSO controls (fold change (ratio)); higher = more amine produced, active = hit call of the paper (significant change in both replicates, either direction)
Procedure, shortened: as §2

[11] = test system: Klebsiella aerogenes DSM 30053; test: as above
Procedure, shortened: as §2

[12] = test system: Ruminococcus gnavus DSM 108212; test: fold change of 2-Phenylethylamine concentration vs plate DMSO controls (fold change (ratio)); higher = more amine produced, active = hit call of the paper (significant change in both replicates, either direction)
Procedure, shortened: as §2

Structure (SMILES) | growth [1] | growth (Escherichia coli IAI1 [2]) | growth [3] | growth [4] | fold change of Histamine concentration [5] | fold change of Tryptamine concentration [6] | fold change of Tryptamine concentration [7] | fold change of Putrescine concentration (Escherichia coli IAI1 [8]) | fold change of Putrescine concentration [9] | fold change of Cadaverine concentration (Escherichia coli IAI1 [10]) | fold change of Cadaverine concentration [11] | fold change of 2-Phenylethylamine concentration [12]
C[C@@H]1C[C@H]2[C@@H]3C[C@H](F)C4=CC(=O)C=C[C@]4(C)[C@@]3(F)[C@@H](O)C[C@]2(C)[C@@]1(O)C(=O)COC(=O)C(C)(C)C [Flumethasone pivalate] (20 µM) | 0.889 | 0.954 | 1 | 0.811 | 1.04 (inactive) | 1 (inactive) | 1.04 (inactive) | 1 (inactive) | 0.998 (inactive) | 1.02 (inactive) | 0.984 (inactive) | 1.05 (inactive)
CC1(C)S[C@@H]2[C@H](NC(=O)C3(N)CCCCC3)C(=O)N2[C@H]1C(=O)O [Cyclacillin] (20 µM) | 0 | 1 | 1.02 | 0.0834 | 0.87 (inactive) | 0.0132 (active) | 0.0795 (active) | 0.887 (inactive) | 0.993 (inactive) | 1.36 (active) | 1 (inactive) | 0.0578 (active)
O=C(c1ccc(F)cc1)C1CCN(CCn2c(=O)[nH]c3ccccc3c2=O)CC1 [Ketanserin tartrate hydrate] (20 µM) | 1.21 | 0.974 | 1.02 | 1.06 | 1.05 (inactive) | 1.18 (inactive) | 1.01 (inactive) | 1.03 (inactive) | 1.02 (inactive) | 0.963 (inactive) | 1.02 (inactive) | 1.02 (inactive)
CCCCOC(=O)c1ccc(O)cc1 [Butylparaben] (20 µM) | 1.09 | 0.963 | 0.965 | 1.01 | 1.01 (inactive) | 0.984 (inactive) | 0.964 (inactive) | 0.939 (inactive) | 0.968 (inactive) | 1.04 (inactive) | 0.984 (inactive) | 0.953 (inactive)
O=c1cc(-c2ccc(O)c(O)c2)oc2cc(O)cc(O)c12 [Luteolin] (20 µM) | 0.877 | 0.977 | 0.977 | 1.11 | 0.969 (inactive) | 0.776 (inactive) | 0.985 (inactive) | 1.07 (inactive) | 0.991 (inactive) | 1.03 (inactive) | 1.02 (inactive) | 1.08 (inactive)
Clc1ccc2nsnc2c1NC1=NCCN1 [Tizanidine hydrochloride] (20 µM) | 0.00885 | 1.01 | 1.15 | 0.103 | 0.919 (inactive) | 0.0144 (active) | 0.0877 (active) | 0.984 (inactive) | 0.995 (inactive) | 0.983 (inactive) | 1.02 (inactive) | 0.0862 (active)
NS(=O)(=O)c1cc2c(cc1Cl)NC(CC1CCCC1)NS2(=O)=O (centres undefined) [Cyclopenthiazide] (20 µM) | 1.33 | 1.03 | 0.98 | 0.993 | 1.01 (inactive) | 1.03 (inactive) | 1.04 (inactive) | 1.07 (inactive) | 1.01 (inactive) | 0.979 (inactive) | 0.996 (inactive) | 1.04 (inactive)
CCCCOc1cc(C(=O)NCCN(CC)CC)c2ccccc2n1 [Dibucaine] (20 µM) | 1.14 | 1.01 | 1.06 | 1.02 | 0.93 (inactive) | 1.02 (inactive) | 1 (inactive) | 0.927 (inactive) | 0.955 (inactive) | 0.961 (inactive) | 1.03 (inactive) | 1.03 (inactive)
CN(Cc1cc(Br)cc(Br)c1N)C1CCCCC1 [Bromhexine hydrochloride] (20 µM) | 0.942 | 0.985 | 0.971 | 0.937 | 1.06 (inactive) | 1.05 (inactive) | 1 (inactive) | 1 (inactive) | 1.03 (inactive) | 1.06 (inactive) | 0.991 (inactive) | 1.07 (inactive)
CN[C@@H]1[C@H](O[C@H]2[C@H](O[C@H]3[C@H](O)[C@@H](O)[C@H](NC(=N)N)[C@@H](O)[C@@H]3NC(=N)N)O[C@@H](C)[C@]2(O)CO)O[C@@H](CO)[C@H](O)[C@H]1O [Dihydrostreptomycin sulfate] (20 µM) | 1.08 | 0.98 | 0.92 | 0.933 | 0.704 (inactive) | 1.25 (inactive) | 0.984 (inactive) | 0.958 (inactive) | 0.922 (inactive) | 1.01 (inactive) | 0.993 (inactive) | 0.991 (inactive)
C[C@H](Cc1cc2c(c(C(N)=O)c1)N(CCCO)CC2)NCCOc1ccccc1OCC(F)(F)F [Silodosin] (20 µM) | 1 | 1 | 1.02 | 1.11 | 0.918 (inactive) | 1.08 (inactive) | 1.01 (inactive) | 0.941 (inactive) | 0.992 (inactive) | 1.02 (inactive) | 1.02 (inactive) | 0.999 (inactive)
c1ccc2[nH]c(-c3cscn3)nc2c1 [Tiabendazole] (20 µM) | 1.06 | 0.991 | 0.899 | 0.962 | 1.12 (inactive) | 1.01 (inactive) | 1.02 (inactive) | 0.997 (inactive) | 0.964 (inactive) | 1.04 (inactive) | 0.979 (inactive) | 1.04 (inactive)
Nc1nc(/C(=C/CC(=O)O)C(=O)N[C@@H]2C(=O)N3C(C(=O)O)=CCS[C@H]23)cs1 [Ceftibuten] (20 µM) | 0.5 | 1.06 | 1.14 | 1.27 | 0.885 (inactive) | 1.02 (inactive) | 1.04 (inactive) | 0.79 (inactive) | 1.04 (inactive) | 0.942 (inactive) | 1.07 (inactive) | 1.06 (inactive)
CN(C)CCCN1c2ccccc2[S+]([O-])c2ccc(Cl)cc21 (centres undefined) [Chlorpromazine Sulfoxide] (20 µM) | 0.948 | 0.996 | 0.985 | 1.03 | 1.04 (inactive) | 1.06 (inactive) | 1.04 (inactive) | 0.993 (inactive) | 0.996 (inactive) | 1.01 (inactive) | 0.977 (inactive) | 1.1 (inactive)
NS(=O)(=O)c1cc2c(cc1C(F)(F)F)NC(Cc1ccccc1)NS2(=O)=O (centres undefined) [Bendroflumethiazide] (20 µM) | 0.897 | 1.01 | 1.06 | 1.05 | 0.915 (inactive) | 0.993 (inactive) | 0.993 (inactive) | 0.977 (inactive) | 0.971 (inactive) | 0.959 (inactive) | 1 (inactive) | 0.957 (inactive)
CN(C)CCCN1c2ccccc2Sc2ccc(Cl)cc21 [Chlorpromazine hydrochloride] (20 µM) | 0.986 | 1.21 | 1.03 | 1.29 | 0.88 (inactive) | 1.06 (inactive) | 0.908 (inactive) | 1.14 (inactive) | 0.959 (inactive) | 0.934 (inactive) | 1.01 (inactive) | 0.935 (inactive)
Oc1c(Cl)cc(Cl)c(Cl)c1Cc1c(O)c(Cl)cc(Cl)c1Cl (20 µM) | 0 | 0.939 | 1.02 | 0 | 1.06 (inactive) | 0.00872 (active) | 0.0717 (active) | 1.06 (inactive) | 1.01 (inactive) | 1.37 (active) | 1.02 (inactive) | 0.0513 (active)
NCc1ccc(S(N)(=O)=O)cc1 [Mafenide hydrochloride] (20 µM) | 1.13 | 1 | 1.04 | 0.971 | 1.08 (inactive) | 0.888 (inactive) | 0.773 (inactive) | 1 (inactive) | 1.02 (inactive) | 1.04 (inactive) | 0.987 (inactive) | 0.755 (inactive)
CCC[C@@H]1C[C@@H](C(=O)N[C@@H]([C@H]2O[C@H](SC)[C@H](O)[C@@H](O)[C@H]2O)[C@@H](C)O)N(C)C1 [Lincomycin hydrochloride] (20 µM) | 0.767 | 0.925 | 0.981 | 0.121 | 0.952 (inactive) | 0.761 (active) | 0.129 (active) | 0.531 (inactive) | 0.682 (active) | 0.967 (inactive) | 1.02 (inactive) | 0.117 (active)
CCOC(=O)OC(C)OC(=O)[C@@H]1N2C(=O)[C@@H](NC(=O)[C@H](N)c3ccccc3)[C@H]2SC1(C)C (some centres undefined) [Bacampicillin hydrochloride] (20 µM) | 0 | 1.16 | 1.46 | 0.0946 | 1.02 (inactive) | 0.0203 (active) | 0.0343 (active) | 0.928 (inactive) | 1.07 (inactive) | 1.6 (active) | 1.05 (inactive) | 0.0374 (active)
CC(CN(C)C)C(C)(O)Cc1ccc(Cl)cc1 (centres undefined) [Clobutinol hydrochloride] (20 µM) | 0.926 | 1.01 | 1.02 | 1.26 | 1.03 (inactive) | 1.02 (inactive) | 0.975 (inactive) | 0.975 (inactive) | 0.997 (inactive) | 0.965 (inactive) | 0.988 (inactive) | 0.988 (inactive)
CC(C)(C)C(=O)C(Oc1ccc(Cl)cc1)n1ccnc1 (centres undefined) [Climbazole] (20 µM) | 1.22 | 1.05 | 1.07 | 0.922 | 0.96 (inactive) | 1.04 (inactive) | 0.979 (inactive) | 1.04 (inactive) | 1.02 (inactive) | 0.968 (inactive) | 1.01 (inactive) | 1.03 (inactive)
